Source: PubChem BioAssay
CYP2C19 inh: blockers of cytochrome P450 2C19 activity – biochemical, luminescence, ADME assay, primary screen. inhibition, % at 5 µM. CYP2C19 Supersomes, luciferin-H EGE luminescence, 30 min. AID 778, 2007. 96,000 compounds, 21% hits. P33261;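 active = CYP2C19 inhibition above a set limit at 5 µM in the primary screen, cut at about 50% in these data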;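 also: plate controls were negative control wells for no effect and 2.5 mM tranylcypromine positive control for full effect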
Target sequence (P33261 whole entry, looked up): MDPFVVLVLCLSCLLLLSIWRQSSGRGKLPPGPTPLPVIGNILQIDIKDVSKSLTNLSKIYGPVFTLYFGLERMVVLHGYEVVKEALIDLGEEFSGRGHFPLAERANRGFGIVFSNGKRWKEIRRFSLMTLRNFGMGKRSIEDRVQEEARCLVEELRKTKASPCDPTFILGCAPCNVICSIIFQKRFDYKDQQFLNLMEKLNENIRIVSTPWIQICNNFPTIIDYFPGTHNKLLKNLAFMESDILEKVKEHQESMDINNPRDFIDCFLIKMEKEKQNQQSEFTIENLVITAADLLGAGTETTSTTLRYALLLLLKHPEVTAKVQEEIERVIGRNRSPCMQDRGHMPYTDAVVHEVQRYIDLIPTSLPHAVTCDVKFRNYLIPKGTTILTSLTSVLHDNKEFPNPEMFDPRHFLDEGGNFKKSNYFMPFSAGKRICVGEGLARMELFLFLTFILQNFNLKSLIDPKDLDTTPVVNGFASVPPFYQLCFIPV
CYP2C9 inhib: blockers of cytochrome P450 2C9 activity – biochemical, luminescence, ADME assay, primary screen; P11712; CYP2C9 Supersomes, luciferin-H conversion; inhibition, % at 5 µM; 96,000 compounds, 20% hits;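 active = blocking of liver enzyme CYP2C9 beyond about 50% at 5 µM, limit read from the data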
Cav3 T inh: Cav3.2 calcium influx blockers – cell-based, Fluo-4 calcium fluorescence, FDSS, MLSMR library, primary screen | Voltage-dependent T-type calcium channel subunit alpha-1H (Homo sapiens), O95180 | Cav3.2-expressing cells; stronger effect = lower value | B-score at 10 µM | 100,000 compounds, 4% hits;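 active = single-dose well whose peak fluorescence ratio is a statistical outlier from its plate by either plate-standardised score or position-corrected B-score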
CYP2C9 activ: human CYP2C9 activators, primary screen, biochemical, luminescence | Cytochrome P450 2C9 (Homo sapiens), P11712 | AID 1024, 2008 | activation factor at 5 µM | 96,000 compounds, 1.4% hits | recombinant CYP2C9, luciferin-H conversion; stronger effect = higher value; factor 1 = untreated enzyme, 0 = blocked;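 active = activation factor of 2 or more for CYP2C9 at a 5 µM dose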;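 also: 0 = sulfaphenazole-blocked wells and 1 = vehicle-only wells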
CYP2C19 act: human CYP2C19 activators, primary screen, biochemical, luminescence; recombinant CYP2C19, luciferin-H EGE luminescence; stronger effect = higher value; 0 = fully inhibited enzyme, 1 = untreated enzyme; activation factor at 5 µM; AID 1025, 2008; 96,000 tested, under 10 active; Cytochrome P450 2C19 (Homo sapiens), P33261;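 active = activation factor of at least 2 at 5 µM in the primary screen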;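 also: 0 = wells with 2.5 mM tranylcypromine and 1 = vehicle-only wells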
An asterisk follows results filed as active; x = no result given. Sampled rows, rich in hits. Any-hit rate of the full collection: about 27%.

SMILES	CYP2C19 inh	CYP2C9 inhib	Cav3 T inh	CYP2C9 activ	CYP2C19 act
C=CCn1cnc2c(c1=O)c1nc3ccccc3nc1n2Cc1ccccc1	0	-9	x	1.1	1
COCCn1c(SCc2nc3ccccc3s2)nc2ccccc21	100*	86*	-2.4	0.1	0
O=C(N=c1nc2ccccn2s1)c1ccccc1	76*	36	x	0.6	0.2
CCOC(=O)c1sc2nc(CC(=O)OC)nc(N3CCN(c4ccccn4)CC3)c2c1C	68*	85*	-2.9*	0.2	0.3
COc1ccc(OC)c(C(=O)COC(=O)C2CC3CCCC(C2)C3=O)c1 (centres undefined)	50*	-45	1	1.4	0.5
CC(C)=CCC12Oc3cc(O)ccc3C1(O)Oc1cc3c(c(O)c1C2=O)C=CC(C)(C)O3 (centres undefined)	x	x	-0.33	x	x
CN1CCN(C(=O)CC23CC4CC(CC(C4)C2)C3)CC1	42	-20	-0.36	1.2	0.6
CC(C)(C)N1C(=O)c2ccc(C(=O)NCc3ccco3)cc2C1=O	23	47	0.32	0.5	0.8
CCOc1cc(N2CCOCC2)c(OCC)cc1NC(=O)CSc1cccc[n+]1[O-]	2	33	1	0.7	1
CCN(CC)CCCNC(=O)C1c2cc(OC)c(OC)cc2C(=O)N(C)C1c1cccs1 (centres undefined)	74*	19	0.76	0.8	0.3
O=C(O)c1ccc(NS(=O)(=O)/C=C/c2ccccc2)cc1O	12	55*	-0.48	0.4	0.9
Cc1cc(C(=O)N2CCN(CCc3ccccc3)CC2)no1	42	6	-0.00037	0.9	0.6
CC1CC(=O)c2cnc(Nc3cccc(C(F)(F)F)c3)nc2C1 (centres undefined)	53*	26	-0.13	0.7	0.5
c1ccc(-c2csc(N3CCN(c4ccccn4)CC3)n2)cc1	20	-10	-0.57	1.1	0.8
Cc1cc2n(c1)CCn1c(C)ccc1-2	-5	70*	-0.99	0.3	1.1
Cc1ccc(S(=O)(=O)N2CCCCC2)cc1C(=O)Nc1ccc2cn[nH]c2c1	31	64*	-1.6	0.4	0.7
O=C(C=C1CCN(c2ncc(C(F)(F)F)cc2Cl)CC1)NNC(=O)Nc1ccc(Cl)cc1	5	21	0.72	0.8	0.9
COc1cc(OC)c2c(c1)C(=O)c1cc(OC)cc(OC)c1C2=O	4	2	0.2	1	1
Cc1noc(C)c1COC(=O)c1ccc2ccccc2n1	6	18	0.14	0.8	0.9
CCCCN1C(N)=NC[C@@H]1CCCCN	x	x	-0.063	x	x
COc1cc(C2C(C(C)=O)=C(O)C(=O)N2CCc2c[nH]c3ccccc23)ccc1O (centres undefined)	-2	64*	0.19	0.4	1
COC(=O)c1cc(NC(=O)C2COc3ccccc3O2)ccc1Cl (centres undefined)	95*	72*	-2.2	0.3	0.1
Cc1cc(Nc2ccc(F)cc2Cl)n2ncnc2n1	-21	-4	0.019	1	1.2
Cc1occc1C(=O)N1CCN(S(C)(=O)=O)CC1	x	x	-0.21	x	x
COc1ccc(N2Cc3cccc(C(=O)N4CCOCC4)c3C2=O)cc1	-5	8	-0.1	0.9	1.1
SMILES	CYP2C19 inh	CYP2C9 inhib	Cav3 T inh	CYP2C9 activ	CYP2C19 act
CCOC(=O)c1c(=O)n(O)c2ccc(C)cc2[n+]1[O-]	-15	-18	-0.38	1.2	1.2
O=C1C2C3C=CC(C3)C2C(=O)N1Cc1ccccc1 (centres undefined)	84*	19	1.9	0.8	0.2
Cc1ccc2oc(=O)n(CC(=O)O)c2c1	8	2	1.8	1	0.9
CCCCn1nnnc1SCC(=O)c1ccc(C)c(C)c1	90*	41	-3.3	0.6	0.1
CCOc1ccc(-n2cc(C(=O)Nc3cccc(Cl)c3)c3cc(OC)c(OC)cc3c2=O)cc1	36	59*	-3	0.4	0.6
NC(=O)CSc1nnnn1-c1ccc2c(c1)OCCO2	x	x	-0.074	x	x
O=S(=O)(c1cccc(F)c1)N1CCN(Cc2ccc3c(c2)OCO3)CC1	91*	86*	x	0.1	0.1
CC1CCC(NC(=O)c2ccc3c(c2)S(=O)(=O)c2ccccc2C3=O)CC1 (centres undefined)	x	x	0.34	x	x
CN(C)C=NC(=O)c1ccc([N+](=O)[O-])c(CS(=O)(=O)c2ccc(Cl)cc2)c1	75*	56*	1.8	0.4	0.2
CCOC(=O)c1ccc(S(=O)(=O)Nc2ccc3cn[nH]c3c2)cc1	16	94*	-0.67	0.1	0.8
Cc1ccc(N2CC(c3nc4ccccc4n3C)CC2=O)cc1C (centres undefined)	22	-42	2	1.4	0.8
O=C(Cn1nnc(-c2ccccc2)n1)N=Nc1c(O)[nH]c2ccccc12	0	1	1.1	1	1
CCCCCn1c(=O)[nH]c2cc(C(=O)NCCCN3CCC(C)CC3)ccc2c1=O	38	16	1.5	0.8	0.6
CC1CCCN(CC(=O)Nc2ccc(S(=O)(=O)N3CCCCC3)cc2)C1 (centres undefined)	x	x	0.46	x	x
COC(=O)c1sc2cc(C(F)(F)F)cnc2c1-c1ccccc1	27	59*	0.43	0.4	0.7
Fc1ccc(OCc2nn3cnnc3s2)cc1	79*	0	-0.2	1	0.2
O=C(CSc1nc2ccccc2s1)N1CCN(C(=O)c2ccco2)CC1	14	27	0.59	0.7	0.9
O=C(Nc1ccc(Cl)cc1)[C@@H]1[C@@H]2C(=O)N(c3ccc(Cl)cc3)C(=O)[C@@H]2[C@H]2C=CC=NN21	-10	59*	-5.8*	0.4	1.1
COc1ccc(Cl)cc1-c1nc(-c2ccncc2)no1	79*	38	-1.1	0.6	0.2
Cc1ccc(C)c(NC(=S)NCc2ccc3[nH]c4c(c3c2)CCCC4)c1	x	x	-2.1	x	x
Cc1cc2c(cc1C)CSC(c1c(O)ccc3ccccc13)SC2	81*	99*	-0.63	0	0.2
CCc1cc2c(CN3CCN(CCO)CC3)cc(=O)oc2cc1O	6	-35	x	1.3	0.9
N#C/C(=C\c1ccc(N2CCOCC2)o1)c1ccccc1	14	25	-2.6	0.7	0.9
Cc1ccccc1NC(=O)C(C#N)Cc1cccnc1 (centres undefined)	23	11	-0.57	0.9	0.8
CCOC(=O)/C=c1\s/c(=C\c2ccc3c(c2)OCCO3)c(=O)n1CC(=O)NCC1CCCO1 (centres undefined)	73*	58*	-0.46	0.4	0.3
COc1ccccc1C1CC(c2ccc(Cl)cc2Cl)Nc2nc(N)nn21 (centres undefined)	83*	39	-1.3	0.6	0.2
CCN1C(=O)c2cccc3c(S(=O)(=O)Nc4ncccc4C)ccc1c23	23	56*	1.3	0.4	0.8
